# ± gives the standard deviation of the averaged measurements.
# How the values were obtained:
# Assay in all cases: promoter activity interaction Z-score (Lux/OD deviation from empty-vector control); higher = stronger promoter induction by the compound
# [1] = system: E. coli BW25113 acrABp lux reporter
# Summary of the method: (§1)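 Reporter strains of E. coli BW25113 grew at 37°C in 40 µl LB Lennox in 384-well plates. Readings of OD600 and luminescence were taken every 30 min over 12 h, integrated over 0–8 h (wild type) or 1–9 h (deletion strains), and wells below 10% of the median growth value were excluded. Scores are Z-transformed residuals of growth-normalised luminescence from a fit against a control.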
# [2] = system: E. coli BW25113 micFp lux reporter
# Summary of the method: as §1
# [3] = system: E. coli BW25113 ompFp lux reporter
# Summary of the method: as §1
# [4] = system: E. coli BW25113 robp lux reporter
# Summary of the method: as §1
# [5] = system: E. coli BW25113 soxSp lux reporter
# Summary of the method: as §1
# [6] = system: E. coli BW25113 tolCp lux reporter
# Summary of the method: as §1
# [7] = 0.034 µg/ml, genetic background: wild type
# [8] = 0.034 µg/ml, genetic background: ΔmarA
# [9] = 0.034 µg/ml, genetic background: Δrob
# [10] = 0.034 µg/ml, genetic background: ΔsoxS
# [11] = 0.067 µg/ml, genetic background: wild type
# [12] = 0.067 µg/ml, genetic background: ΔmarA
# [13] = 0.067 µg/ml, genetic background: Δrob
# [14] = 0.067 µg/ml, genetic background: ΔsoxS
# [15] = 0.27 µg/ml, genetic background: wild type
# [16] = 0.27 µg/ml, genetic background: ΔmarA
# [17] = 0.27 µg/ml, genetic background: Δrob
# [18] = 0.27 µg/ml, genetic background: ΔsoxS
compound,measurement,setting,value
CCN1CCN(C(=O)N[C@@H](C(=O)N[C@@H]2C(=O)N3[C@@H]2SC(C)(C)[C@@H]3C(=O)O)c2ccccc2)C(=O)C1=O [Piperacillin],promoter activity interaction Z-score,[1]; [7],-0.232 ± 0.0098
same,promoter activity interaction Z-score,[1]; [8],-0.0362 ± 0.011
same,promoter activity interaction Z-score,[1]; [9],0.0917 ± 0.12
same,promoter activity interaction Z-score,[1]; [10],-0.171 ± 0.35
same,promoter activity interaction Z-score,[1]; [11],-0.00951 ± 0.16
same,promoter activity interaction Z-score,[1]; [12],-0.975 ± 0.12
same,promoter activity interaction Z-score,[1]; [13],-0.296 ± 0.13
same,promoter activity interaction Z-score,[1]; [14],0.0579 ± 0.55
same,promoter activity interaction Z-score,[1]; [15],-0.155 ± 0.22
same,promoter activity interaction Z-score,[1]; [16],1.08 ± 0.93
same,promoter activity interaction Z-score,[1]; [17],0.045 ± 0.16
same,promoter activity interaction Z-score,[1]; [18],-0.703 ± 0.75
same,promoter activity interaction Z-score,[2]; [7],0.00552 ± 0.088
same,promoter activity interaction Z-score,[2]; [8],-0.146 ± 0.15
same,promoter activity interaction Z-score,[2]; [9],-0.0761 ± 0.045
same,promoter activity interaction Z-score,[2]; [10],-0.264 ± 0.15
same,promoter activity interaction Z-score,[2]; [11],0.13 ± 0.05
same,promoter activity interaction Z-score,[2]; [12],0.0167 ± 0.14
same,promoter activity interaction Z-score,[2]; [13],-0.0679 ± 0.059
same,promoter activity interaction Z-score,[2]; [14],-0.148 ± 0.27
same,promoter activity interaction Z-score,[2]; [15],-0.272 ± 0.16
same,promoter activity interaction Z-score,[2]; [16],-0.139 ± 0.059
same,promoter activity interaction Z-score,[2]; [17],-0.0211 ± 0.15
same,promoter activity interaction Z-score,[2]; [18],-0.639 ± 0.054
same,promoter activity interaction Z-score,[3]; [7],-0.0853 ± 0.096
same,promoter activity interaction Z-score,[3]; [8],0.15 ± 0.27
same,promoter activity interaction Z-score,[3]; [9],-0.247 ± 0.24
same,promoter activity interaction Z-score,[3]; [10],-0.152 ± 0.042
same,promoter activity interaction Z-score,[3]; [11],0.324 ± 0.3
same,promoter activity interaction Z-score,[3]; [12],-0.184 ± 0.32
same,promoter activity interaction Z-score,[3]; [13],0.0351 ± 0.21
same,promoter activity interaction Z-score,[3]; [14],0.0638 ± 0.27
same,promoter activity interaction Z-score,[3]; [15],0.489 ± 0.45
same,promoter activity interaction Z-score,[3]; [16],0.879 ± 0.27
same,promoter activity interaction Z-score,[3]; [17],1.38 ± 0.61
same,promoter activity interaction Z-score,[3]; [18],0.0824 ± 1.4
same,promoter activity interaction Z-score,[4]; [7],0.0506 ± 0.23
same,promoter activity interaction Z-score,[4]; [8],-0.0397 ± 0.005
same,promoter activity interaction Z-score,[4]; [9],0.283 ± 0.84
same,promoter activity interaction Z-score,[4]; [10],-0.0239 ± 0.021
same,promoter activity interaction Z-score,[4]; [11],0.564 ± 0.3
same,promoter activity interaction Z-score,[4]; [12],0.263 ± 0.19
same,promoter activity interaction Z-score,[4]; [13],0.443 ± 0.078
same,promoter activity interaction Z-score,[4]; [14],0.154 ± 0.23
same,promoter activity interaction Z-score,[4]; [15],0.179 ± 0.51
same,promoter activity interaction Z-score,[4]; [16],0.636 ± 0.1
same,promoter activity interaction Z-score,[4]; [17],0.356 ± 0.1
same,promoter activity interaction Z-score,[4]; [18],-0.904 ± 1.2
same,promoter activity interaction Z-score,[5]; [7],-0.0446 ± 0.039
same,promoter activity interaction Z-score,[5]; [8],-0.141 ± 0.061
same,promoter activity interaction Z-score,[5]; [9],0.0401 ± 0.031
same,promoter activity interaction Z-score,[5]; [10],-0.0874 ± 0.14
same,promoter activity interaction Z-score,[5]; [11],0.017 ± 0.053
same,promoter activity interaction Z-score,[5]; [12],-0.00164 ± 0.038
same,promoter activity interaction Z-score,[5]; [13],0.126 ± 0.088
same,promoter activity interaction Z-score,[5]; [14],0.0907 ± 0.13
same,promoter activity interaction Z-score,[5]; [15],-0.122 ± 0.084
same,promoter activity interaction Z-score,[5]; [16],-0.184 ± 0.011
same,promoter activity interaction Z-score,[5]; [17],-0.0489 ± 0.12
same,promoter activity interaction Z-score,[5]; [18],-0.233 ± 0.7
same,promoter activity interaction Z-score,[6]; [7],0.0285 ± 0.87
same,promoter activity interaction Z-score,[6]; [8],-0.171 ± 0.024
same,promoter activity interaction Z-score,[6]; [9],-0.382 ± 0.53
same,promoter activity interaction Z-score,[6]; [10],0.0095 ± 1.5
same,promoter activity interaction Z-score,[6]; [11],0.334 ± 0.13
same,promoter activity interaction Z-score,[6]; [12],0.917 ± 0.67
same,promoter activity interaction Z-score,[6]; [13],0.279 ± 0.2
same,promoter activity interaction Z-score,[6]; [14],-0.332 ± 0.83
same,promoter activity interaction Z-score,[6]; [15],-0.552 ± 0.3
same,promoter activity interaction Z-score,[6]; [16],0.498 ± 0.032
same,promoter activity interaction Z-score,[6]; [17],0.489 ± 0.43
same,promoter activity interaction Z-score,[6]; [18],-0.895 ± 0.62
